High-throughput results as filed in PubChem BioAssay.
Vc quorum ag = quorum light induction in luxS cqsA deficient V. cholerae. V. cholerae BH1578 lux reporter, luminescence, 6 h. activation, % at 18.7 µM. hit rate 0.16% among 350,000; in the data active = activation mostly above about 9.7%, no sharp cut-off; inconclusive = no clear call, values can overlap the other calls; inactive = mostly below about 3.7%
BoNT-A LC inh2 = inhibitors of Botulinum neurotoxin A light chain protease; multiplex microsphere protease substrate cleavage, flow cytometry; inhibition, % at 10 µM; hit rate 0.17% among 360,000
Autofluor counter = compound fluorescence in toxin protease inhibitor counterscreen; fluorescence intensity (concentration not given with the values); hit rate 3.1% among 360,000; compound autofluorescence counterscreen, microsphere flow cytometry; active compounds read high; AID 624483; in the data active = fluorescence intensity above about 16000; inconclusive = no clear call, values can overlap the other calls
Anthrax LF prot = anthrax lethal factor protease inhibition; multiplex microsphere protease cleavage assay, LF; P15917; inhibition, % at 10 µM; hit rate 0.12% among 360,000
Target sequence (P15917 whole entry, looked up): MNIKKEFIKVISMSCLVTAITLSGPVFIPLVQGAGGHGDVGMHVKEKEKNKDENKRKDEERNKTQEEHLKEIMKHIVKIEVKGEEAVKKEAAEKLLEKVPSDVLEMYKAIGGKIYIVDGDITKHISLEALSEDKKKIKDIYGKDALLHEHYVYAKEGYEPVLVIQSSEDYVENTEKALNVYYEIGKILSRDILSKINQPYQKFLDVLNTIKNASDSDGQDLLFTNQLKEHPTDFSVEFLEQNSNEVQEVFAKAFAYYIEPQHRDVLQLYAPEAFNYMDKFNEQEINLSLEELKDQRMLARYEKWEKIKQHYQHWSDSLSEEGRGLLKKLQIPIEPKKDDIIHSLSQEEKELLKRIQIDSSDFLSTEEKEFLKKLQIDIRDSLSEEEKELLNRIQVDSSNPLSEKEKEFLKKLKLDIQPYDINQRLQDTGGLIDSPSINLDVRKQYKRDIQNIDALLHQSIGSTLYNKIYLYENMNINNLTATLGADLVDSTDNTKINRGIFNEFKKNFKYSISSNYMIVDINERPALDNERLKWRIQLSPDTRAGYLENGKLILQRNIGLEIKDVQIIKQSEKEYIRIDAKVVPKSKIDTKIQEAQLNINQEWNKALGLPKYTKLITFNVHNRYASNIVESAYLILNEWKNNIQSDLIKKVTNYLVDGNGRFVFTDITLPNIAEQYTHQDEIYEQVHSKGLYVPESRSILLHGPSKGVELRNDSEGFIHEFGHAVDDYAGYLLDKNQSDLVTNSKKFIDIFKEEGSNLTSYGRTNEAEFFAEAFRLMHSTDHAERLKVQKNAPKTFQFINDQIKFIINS
BoNT F protease = inhibitors of Botulinum neurotoxin F light chain protease | Multiplex microsphere protease cleavage assay, flow cytometry | inhibition, % at 10 µM | hit rate 0.22% among 360,000 | AID 588497; in the data active = inhibition above about 35%, passing the limit was not always enough; inconclusive = no clear call, values can overlap the other calls
BJeLR viability = BJeLR cell viability loss; BJeLR (HRASV12) viability, CellTiter-Glo ATP luminescence, 48 h; inhibition, % (test concentration not listed); hit rate 0.17% among 300,000; AID 1554; in the data active = inhibition above about 50%; inconclusive = no clear call, values can overlap the other calls
Large screens that a line does not name were inactive. This is a sample that favours compounds with a hit; in the whole collection about 3.7% have one here. Rule as the data show it, unless noted: active = inhibition above about 30%; inconclusive = no clear call, values can overlap the other calls; inactive = below that.

COc1cccc(NC(=O)CN2C(=O)C3(OCCCO3)c3ccccc32)c1	BoNT-A LC inh2 inconclusive, Autofluor counter 22688
CCN(CC)C(=O)C1=C(C)N(CCCOC)C(=O)C(CC(=O)NCCCN(C)C)C1 (stereo not given)	none (no result: BJeLR viability)
Cc1c(C(=O)NCc2ccccn2)sc2nc(-c3ccc(F)cc3)cn12	Autofluor counter 19364
Cc1cccc(C)c1NC(=O)N1CCC(c2nc3ccccc3o2)CC1	BoNT-A LC inh2 inconclusive, Autofluor counter 23165
C#Cc1ccc(NC(=O)C2(C)CCN2C(=O)CC(c2ccccc2)c2ccccc2)cc1 (stereo not given)	none (no result: BJeLR viability)
CCc1nc2ccc(C(=O)N3CCN(S(=O)(=O)CC)CC3)cn2c1N(CC)Cc1cccc(Br)c1	none (no result: BJeLR viability)
COCCn1c(SCC(=O)NCCc2ccccc2)nnc1-c1ccco1	Autofluor counter 17231
CCOc1cc(CNn2cnnc2)ccc1OCC(=O)NC1CCCCC1	Autofluor counter 21782
COc1ccc(NC(=O)CCC(=O)OC(C(=O)c2ccccc2)c2ccccc2)cc1 (stereo not given)	Autofluor counter 20295
CCC(=O)Oc1c(C(=O)CC)cc2c(C)cc(=O)oc2c1C	none
COc1ccc([C@@H]2C[C@H]3[C@@H](CN2S(=O)(=O)c2ccccc2)C(=O)C[C@@H](c2ccc(OC)cc2)N3S(=O)(=O)c2ccccc2)cc1	none (no result: Vc quorum ag, BJeLR viability)
CCc1sc(C(=O)NC)cc1Br	Autofluor counter 20040
CC(C)(C)c1ccc(-c2noc(CCC(=O)N3CCOCC3)n2)cc1	none
COc1ccc(-c2cc(N)n(S(=O)(=O)c3c(F)c(F)c(F)c(F)c3F)n2)cc1OC	BoNT-A LC inh2 inconclusive, Autofluor counter 16388
Cc1cccc(CN2CCN(CC(=O)N3CCCC3)C2=O)c1	none
N=c1c(C(=O)NCc2ccc3c(c2)OCO3)cc2c(=O)n3ccccc3nc2n1Cc1cccnc1	Autofluor counter 24844
O=C(NCC(c1ccco1)N1CCCC1)c1ccc(Cl)cc1 (stereo not given)	none (no result: BoNT-A LC inh2, Autofluor counter, Anthrax LF prot, BoNT F protease)
CSc1ccc(NC(=O)N2CCN(c3nc4ccccc4s3)CC2)cc1	BoNT-A LC inh2 inconclusive, Autofluor counter 21539
O=C(CSc1cc(Cl)ccc1Cl)NCC1CCCO1 (stereo not given)	Autofluor counter 22708
Cc1ccc(Oc2ccc(NC(=O)c3ccco3)cc2)cc1	Autofluor counter 16687
Oc1c(C=C2N=c3ccccc3=N2)sc(=S)n1-c1ccc2ccccc2c1	none
Cc1cccc(C(=O)NCCc2nnc(SCC(=O)Nc3nc(C)cs3)n2C)c1	BoNT-A LC inh2 inconclusive, Autofluor counter 16360
CC1=C(C(=O)N(C)C)CC(CC(=O)NCc2cccs2)C(=O)N1CCC1=CCCCC1 (stereo not given)	none (no result: BJeLR viability)
CCC(C)n1c(SCC(=O)Nc2ccccc2C(F)(F)F)nc2ccsc2c1=O (stereo not given)	Autofluor counter 21867
CCN1C(=O)[C@H]2[C@@H](c3ccc(OC)cc3)N[C@]3(CCCN(Cc4ccc(Br)cc4)C3=O)[C@H]2C1=O	none (no result: BJeLR viability)
CC1(C)CC(=O)C=C(Nc2cccc(F)c2)C1	none
Cc1cc(Cl)ccc1Oc1nc(-c2ccc(F)cc2)ccc1C#N	BoNT-A LC inh2 inconclusive, Autofluor counter 22004
COc1cccc(OC)c1OCCCOc1c(OC)cccc1OC	none
COc1cc(NC(=S)NC(C)=O)ccc1NC(=O)C(C)C	Autofluor counter 16967
N#Cc1c(NC(=O)CSc2nc(N)cc(=O)[nH]2)sc2c1CCCCCC2	none
Cc1ccc(S(=O)(=O)N2CCN(S(=O)(=O)c3ccc(C)cc3)C3OCCOC32)cc1 (stereo not given)	Autofluor counter 16671
COC(=O)Nc1ccc(S(=O)(=O)N(CCO)CCO)cc1	Autofluor counter 22684
O=C(Nc1ccc(Cl)cc1)N1CCC(c2ccccc2)C1 (stereo not given)	none
C[C@@H]1CN([C@H](C)CO)C(=O)CCCn2nncc2CO[C@H]1CN(C)Cc1ccc(O)cc1	none (no result: BJeLR viability)
CC1=NN(c2nc(C)cc(C)n2)C(=O)C1CCC(C)C (stereo not given)	none
CC(C)(C)c1ccc(-c2nc(C#N)c(NCc3cccnc3)o2)cc1	Autofluor counter 17505
C[C@@H]1CN([C@@H](C)CO)C(=O)CCCn2nncc2CO[C@H]1CN(C)C(=O)c1ccncc1	none (no result: BJeLR viability)
O=c1ccn([C@@H]2O[C@H](CNCc3cccn3-c3ccncc3)[C@@H](O)[C@H]2O)c(=O)[nH]1	none (no result: Vc quorum ag, BJeLR viability)
CCCCCn1c(CN2CCN(c3cccc(Cl)c3)CC2)nc2c1c(=O)[nH]c(=O)n2C	Autofluor counter 20547
CCCC1NC(=O)c2cc3ccccc3cc2-n2c1nc1cc(F)ccc1c2=O (stereo not given)	none (no result: BJeLR viability)
O=C(O)c1ccccc1OCCN1CCCC1=O	none
COc1ccc(-c2cccc(N3CCN(c4ccccn4)CC3)n2)cc1OC	none (no result: BJeLR viability)
CC1CCCN(C(=O)c2cccc(S(=O)(=O)NCc3ccccc3)c2)C1 (stereo not given)	none (no result: BJeLR viability)
Cc1ccsc1CNC(=O)C1(C)CCN1C(C)C (stereo not given)	none (no result: BJeLR viability)
CCCn1c(SCC(=O)NCc2ccco2)nc2c1c(=O)n(C)c(=O)n2C	Autofluor counter 22819
N#CCCN(Cc1ccccc1)C(=S)NC(=O)c1ccccc1	BoNT-A LC inh2 inconclusive, Autofluor counter 21936
COc1cc(OC)nc(NC(=O)C(C)C)n1	none
CC(O)CC(=O)OC[C@]12CC[C@H]3[C@@](C)(CC[C@H]4C(C)(C)CCC[C@]34C)[C@@H]1CC(C1=CC(=O)OC1O)O2 (stereo not given in full)	none (no result: BJeLR viability)
Cc1[nH]c2ccccc2c1C1(O)C(=O)N(C(C)C)c2ccccc21 (stereo not given)	Autofluor counter 23898
CC(C)(C)NC(=O)C(c1ccccc1F)N(Cc1ccco1)C(=O)c1csnn1 (stereo not given)	Autofluor counter 16964
COc1ccc(-c2ccc(SCC(=O)Nc3cc(C)on3)nn2)cc1OC	Autofluor counter 25486
Cc1cc(C)n(-c2nc3ccccc3nc2N2CCC(C)CC2)n1	BoNT-A LC inh2 inconclusive, Autofluor counter 22810
C=CCSc1nnc(-c2c[nH]c3ccccc23)n1CCOC	Autofluor counter 22750
COc1cc(CC(=O)Nc2nccs2)cc(OC)c1OC	BoNT-A LC inh2 inconclusive, Autofluor counter 22884
CCCCc1ccc(-c2csc(/C(C#N)=C\c3ccc(C)o3)n2)cc1	Autofluor counter 22503
CNc1oc(-c2cccs2)nc1S(=O)(=O)c1ccccc1	none
CCCCNC(=O)Nc1ccccc1C(=O)NCCC	BoNT-A LC inh2 inconclusive
CC(C)(C)OC(=O)C[C@@H]1C/C=C\C[C@@H](CC(=O)N(CCO)Cc2ccccc2)C(=O)N[C@H](C(C)(C)C)COC1=O	none (no result: BJeLR viability)
CCCCC(=O)N(C)c1c(C)nc2ccc(C(=O)N3CCN(c4ccccc4)CC3)cn12	none (no result: BJeLR viability)
Cc1cccc(CN2CCN(CC(=O)O)C2=O)c1	Autofluor counter 19589
O=C(/C=C/[C@H]1O[C@@H](n2ccc(=O)[nH]c2=O)[C@H](O)[C@@H]1O)NCc1ccccc1	none (no result: Vc quorum ag, BJeLR viability)
CCCCNC(=S)N/N=C/c1ccc(C)s1	BoNT-A LC inh2 inconclusive, Autofluor counter 24604
